# According to PubChem BioAssay (NCATS):
# Inconclusive results are not listed. Unmarked numbers belong to inactive results. Calls of active or inactive are those of the source. Calls come from the whole dose curve; as a rule, active = well fitted inhibition curve with a large enough effect; inconclusive = small, poorly fitted or top-dose-only effect; inactive = flat fitted curve, though single readings scatter.
# Experiments:
# [1] = tested on: CRL-7250; assay: Cytotoxic Profiling of Annotated Libraries Using Quantitative High-Throughput Screening (AID 1296008); settings: Five cell lines viability, CellTiter-Glo ATP luminescence, 48-72 h; max response: stronger effect = lower value; note: nearly all actives have a fitted effect of over 60% in size
# Outline: (§1)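 Compounds were pin-transferred onto cells and incubated 48 or 72 hr at 37 degree Celsius, 95% humidity. CellTiter-Glo was added, plates sat 10 min at room temperature, then ATP-coupled luminescence was imaged as the viability read-out.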
# [2] = tested on: HEK293; assay: as above; settings: Five cell lines viability, CellTiter-Glo ATP luminescence, 48-72 h; max response: stronger effect = lower value
# Outline: as §1
# % is set by controls: 0 for no effect and ±100 for the full control effect; potency is the fitted concentration of half-maximal effect.
smiles,measurement,setting,value
COc1ccc(/C=C/C(=O)O[C@@H]2[C@@H](O)[C@H](C)O[C@@H](O[C@H]3[C@@H]4C=CO[C@@H](O[C@H]5O[C@@H](CO)[C@H](O)[C@@H](O)[C@@H]5O)[C@@H]4[C@@]4(CO)O[C@@H]34)[C@@H]2OC(C)=O)cc1,max response,[1],-2.4%
same,max response,[2],0.0012%
CC1(C)CC[C@]2(C(=O)O[C@@H]3O[C@H](CO[C@@H]4O[C@H](CO)[C@@H](O)[C@H](O)[C@H]4O[C@@H]4O[C@H](CO)[C@@H](O)[C@H](O)[C@H]4O)[C@@H](O)[C@H](O[C@@H]4O[C@H](CO)[C@@H](O)[C@H](O)[C@H]4O)[C@H]3O)CC[C@]3(C)C(=CCC4[C@@]5(C)CC[C@@H](O)[C@@](C)(C(=O)O[C@@H]6O[C@H](CO)[C@@H](O)[C@H](O)[C@H]6O)C5CC[C@]43C)[C@@H]2C1 (stereo partly specified),outcome,[1],inactive
same,max response,[2],-9.43%
OC[C@H]1O[C@@H](Oc2cc(O)c3c(c2)O[C@@H](c2ccc(O)cc2)[C@H](O)C3)[C@H](O)[C@@H](O)[C@@H]1O,max response,[1],-1.22%
same,max response,[2],-5.13%
COc1cc2c(cc1OC)CC(=O)N(CCCNC[C@H]1Cc3cc(OC)c(OC)cc31)CC2,outcome,[1],inactive
same,max response,[2],-6.01%
C=C1CC23CC1CCC2C12OC(=O)C(C)(CCC1O)C2C3C(=O)O (stereo unspecified),outcome,[1],inactive
same,max response,[2],2.62%
O=C(Nc1ccn[nH]1)c1c(F)cccc1F,outcome,[1],inactive
same,max response,[2],4.81%
Cc1ccccc1NC(=O)Nc1ccc(CC(=O)N(C)[C@@H](CC(C)C)C(=O)NCC[C@H](NC(=O)[C@@H]2CCCN2S(=O)(=O)c2cc(Cl)cc(Cl)c2)C(=O)O)cc1,max response,[1],-22.4%
same,outcome,[2],inactive
C[C@@H]1O[C@@H](O[C@H]2[C@H](O[C@H]3CC[C@@]4(C)C(CC[C@]5(C)C4CC=C4[C@@H]6CC(C)(C)CC[C@]6(C(=O)O[C@@H]6OC[C@H](O)[C@H](O)[C@H]6O[C@@H]6O[C@@H](C)[C@H](O[C@@H]7O[C@H](CO)[C@@H](O)[C@H](O)[C@H]7O)[C@H](O)[C@H]6O)[C@H](O)C[C@]45C)C3(C)C)O[C@H](CO)[C@@H](O[C@@H]3OC[C@@H](O)[C@H](O)[C@H]3O)[C@@H]2O)[C@H](O)[C@H](O)[C@H]1O (stereo partly specified),outcome,[1],inactive
same,max response,[2],4.66%
COc1cc(/C=C/C(=O)O[C@H]2[C@H](O)[C@@H](CO)O[C@@]2(CO)O[C@H]2O[C@H](CO)[C@@H](O)[C@H](O)[C@H]2O)ccc1O,max response,[1],3.83%
same,max response,[2],0.588%
O=C(O)c1ccccc1NC(=O)N1CCC(c2ccccc2C(F)(F)F)CC1,outcome,[1],inactive
same,outcome,[2],inactive
C[C@@H](O)[C@H](NC(=O)c1ccc(C#Cc2ccc(CN3CCOCC3)cc2)cc1)C(=O)NO,max response,[1],-14.3%
same,max response,[2],-16.7%
C[C@]1(CO)CCC[C@]2(C)C3=C(CCC12)COC3 (stereo partly specified),max response,[1],-5.66%
same,max response,[2],-9.57%
COc1ccc2cc(C(C)C(=O)Oc3ccc(C(N)=S)cc3)ccc2c1 (stereo unspecified),outcome,[1],inactive
same,max response,[2],-0.854%
CC(C)C(C#N)O[C@@H]1O[C@H](CO[C@@H]2O[C@@H](C)[C@H](O)[C@@H](O)[C@H]2O)[C@@H](O)[C@H](O)[C@H]1O (stereo partly specified),max response,[1],-4.82%
same,max response,[2],0.693%
CC(C)c1cc(C(=O)N2CC[C@@H](NC(=O)C3CC3)C2)n[nH]1,max response,[1],-17.8%
same,max response,[2],-9.12%
COc1ccc(C(=O)n2c(C)c(Cc3cccc(O[C@@H](C)C(=O)O)c3)c3cc(OC(F)(F)F)ccc32)cc1,max response,[1],-19.1%
same,max response,[2],-1.86%
C/C=C/C(O)C1OC(=O)CC1Nc1ccc(C(=O)O)cc1 (stereo unspecified),max response,[1],4.31%
same,max response,[2],4.45%
CC1CCC2C(C)(C)[C@@H](O)CC[C@]2(C)C12Cc1c(O)cc3c(c1O2)CN(C(CCC(=O)O)C(=O)O)C3=O (stereo partly specified),max response,[1],-1.01%
same,max response,[2],-4.16%
CC(O)/C=C/C1(O)C(C)C(O[C@@H]2O[C@H](CO)[C@@H](O)[C@H](O)[C@H]2O)C(O)CC1(C)C (stereo partly specified),max response,[1],0.975%
same,outcome,[2],inactive
CCCCNc1ccc(-c2ccc(CN3CCOCC3)cn2)c(NC2CCC(O)CC2)c1 (stereo unspecified),outcome,[1],inactive
same,max response,[2],-7.2%
COc1cc(/C=C/CO)cc(OC)c1O[C@@H]1O[C@H](CO[C@@H]2O[C@H](CO)[C@@H](O)[C@H](O)[C@H]2O)[C@@H](O)[C@H](O)[C@H]1O,max response,[1],3.07%
same,max response,[2],1.54%
CC[C@]12C=CCN3CC[C@@]4(c5cc([C@@]6(C(=O)OC)C[C@H]7C[C@@H](C(C)(F)F)CN(Cc8c6[nH]c6ccccc86)C7)c(OC)cc5N(C)[C@H]4[C@@](O)(C(=O)OC)[C@@H]1OC(C)=O)[C@@H]32,Potency,[1],0.485 µM (active)
same,Potency,[2],0.172 µM (active)
C[C@@H]1O[C@@H](O[C@H]2[C@H](O)[C@@H](O[C@@H]3O[C@H](CO)[C@@H](O)[C@H](O[C@@H]4O[C@H](CO)[C@@H](O)[C@H](O)[C@H]4O)[C@H]3O)[C@H](O[C@H]3CC[C@@]4(C)C(=CC[C@@H]5C4CC[C@@]4(C)C5C[C@@H]5OC6(CC[C@@](C)(CO[C@@H]7O[C@H](CO)[C@@H](O)[C@H](O)[C@H]7O)O6)[C@@H](C)[C@@H]54)C3)O[C@@H]2CO)[C@H](O)[C@H](O)[C@H]1O (stereo partly specified),max response,[1],-2.4%
same,max response,[2],3.47%
O=C1NC(Cc2c[nH]c3ccccc23)C(=O)NC1Cc1c[nH]c2ccccc12 (stereo unspecified),max response,[1],-0.609%
same,outcome,[2],inactive
COc1ccc(C2(O)CCC(N3CC[C@@H](NC(=O)CNC(=O)c4cccc(C(F)(F)F)c4)C3)CC2)cn1 (stereo partly specified),max response,[1],-18%
same,max response,[2],-19.1%
COCCOc1ccc(N2CCN(CCn3ncc4c3nc(N)n3nc(-c5ccco5)nc43)CC2)cc1,outcome,[1],inactive
same,max response,[2],-9.01%
C[C@H](NC(c1cccc2[nH]c(=O)c(=O)[nH]c12)P(=O)(O)O)c1ccc(Br)cc1 (stereo partly specified),max response,[1],-1.1%
same,max response,[2],1.8%
CC(C)(C)CCN1C[C@@H]2C(CNC(=O)c3cc(Cl)cc(Cl)c3)[C@@H]2C1 (stereo partly specified),max response,[1],-6.01%
same,max response,[2],-15.4%
O=C(CC(c1ccccc1)c1ccccc1)N1CCN(C(c2ccccc2)c2ccccc2)CC1,max response,[1],-24.4%
same,Potency,[2],20.6 µM (active)
COc1cc(NC(=O)Nc2cccc(CNC(=O)O[C@H]3CCOC3)c2)ccc1-c1cnco1,Potency,[1],8.2 µM (active)
same,Potency,[2],2.31 µM (active)
COC(=O)C1=CO[C@@H](O[C@@H]2O[C@H](CO)[C@@H](O)[C@H](O)[C@H]2O)[C@H]2[C@@H]1CC(OC)O[C@@H]2C (stereo partly specified),outcome,[1],inactive
same,max response,[2],4.51%
C=C1C(=O)OC2/C=C(\CO)CC/C=C(\C=O)CC(OC(=O)CC(C)C)C12 (stereo unspecified),max response,[1],-22.7%
same,Potency,[2],12.8 µM (active)
C[C@@H]1C(=O)OC[C@H]2C(C(=O)O)=C[C@@H]3CC(C)(C)C[C@]312,outcome,[1],inactive
same,max response,[2],4.25%
CC(=O)O[C@@H]1c2c(C)coc2C(=O)[C@@]23O[C@@H]2CC[C@H](C)[C@@]13C,max response,[1],3.98%
same,max response,[2],2.56%
CC(C)NCC(C(=O)N1CCN(c2ncnc3c2C(C)CC3O)CC1)c1ccc(Cl)cc1 (stereo unspecified),max response,[1],-1.68%
same,Potency,[2],0.58 µM (active)
CCC(CC)C(=O)Nc1sc2c(c1C#N)CCC(C(C)(C)CC)C2 (stereo unspecified),outcome,[1],inactive
same,Potency,[2],23.1 µM (active)
CC12CCC(OC3OC(CO)C(O)C(OC4OC(CO)C(O)C(O)C4O)C3O)CC1CCC1C2CCC2(C)/C(=C3/COC(=O)C3)CCC12O (stereo unspecified),max response,[1],-8.75%
same,max response,[2],-1.14%
NCc1c[nH]c(=S)n1[C@@H]1CCc2c(F)cc(F)cc2C1,outcome,[1],inactive
same,max response,[2],-9.28%
CC#CC(=O)N1CCC[C@H]1c1nc(-c2ccc(C(=O)Nc3ccccn3)cc2)c2c(N)nccn12,max response,[1],-4.15%
same,max response,[2],-0.695%
C=C1C[C@@]23CCC4[C@@](C)(CCC[C@@]4(C)C(=O)OC)C2CC[C@@H]1C3 (stereo partly specified),outcome,[1],inactive
same,outcome,[2],inactive
N#CC(c1ccnc(OCc2ccc(CN3CCOCC3)cc2)n1)c1nc2ccccc2s1 (stereo unspecified),outcome,[1],inactive
same,Potency,[2],5.17 µM (active)
C[C@@H]1O[C@@H](O[C@H]2[C@H](OC(=O)[C@]34CCC(C)(C)C[C@H]3C3=CCC5[C@@]6(C)C[C@H](O)[C@H](O[C@@H]7O[C@H](CO)[C@@H](O[C@H]8OC[C@](O)(CO)[C@H]8O)[C@H](O)[C@H]7O)[C@@](C)(CO)C6[C@H](O)C[C@@]5(C)[C@]3(C)C[C@H]4O)OC[C@H](O)[C@@H]2O)[C@H](O)[C@H](O)[C@H]1O[C@@H]1OC[C@@H](O)[C@H](O[C@@H]2OC[C@](O)(CO)[C@H]2O)[C@H]1O (stereo partly specified),outcome,[1],inactive
same,max response,[2],0.437%
C=C1[C@@H]2CC[C@@H]3[C@@](CCC4C(C(=O)O)(C(=O)O)C[C@@H](O[C@@H]5O[C@H](CO)[C@@H](O)[C@H](O)[C@H]5OC(=O)CC(C)C)C[C@]43C)(C2)[C@H]1O (stereo partly specified),max response,[1],-6.97%
same,max response,[2],-0.701%
CN(C)CCn1cc(S(=O)(=O)c2cccc(F)c2)c2cccnc21,outcome,[1],inactive
same,outcome,[2],inactive
CN(C)C/C=C/C(=O)Nc1cccc(C(=O)Nc2ccc(Nc3nccc(-c4cccnc4)n3)cc2)c1,Potency,[1],7.31 µM (active)
same,Potency,[2],5.8 µM (active)
C=CC/C=C\C/C=C\CCCCCCCc1cccc(O)c1C(=O)O,outcome,[1],inactive
same,max response,[2],-5.53%
CC1CCCCN1S(=O)(=O)c1ccc(N2CCCC2=O)cc1 (stereo unspecified),max response,[1],-8.63%
same,outcome,[2],inactive
OC[C@H]1O[C@@H](OC(CCCCc2ccc(O)cc2)CCc2ccc(O)cc2)[C@H](O)[C@@H](O)[C@@H]1O (stereo partly specified),max response,[1],-35.2%
same,max response,[2],-49.4%
